Sfp inh: qHTS Assay for Inhibitors of Bacillus subtilis Sfp phosphopantetheinyl transferase (PPTase). Biochemical Sfp PPTase activity, qHTS. Potency, µM, for the others: largest response in the series, negative = inhibition, actives largely listed as inhibitors. hit rate 3.5% among 310,000. AID 1490, 2009;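 note: the enzyme is Sfp with the accession as filed and its product quenches rhodamine fluorescence; potency is the fitted concentration of half-maximal effect; 0% = enzyme reaction without inhibitor and -100% = no enzyme wells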
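Compounds were incubated with enzyme (final 15 nM) for 15 min at room temperature before substrate addition started the reaction. Fluorescence at 525 nm excitation, 598 nm emission was recorded immediately and after 30 minutes.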
BAZ2B inh: qHTS Assay for Inhibitors of BAZ2B | Potency, µM (series often up to 114 µM), inactives show top-dose activity change, negative = inhibition, hits mostly inhibitors | AID 504333, 2011 | hit rate 4.4% among 360,000 | Bromodomain adjacent to zinc finger domain protein 2B (Homo sapiens), Q9UIF8 | AlphaScreen BAZ2B-H3K14Ac peptide displacement; note: potency is the fitted concentration of half-maximal effect; % is set by controls: 0 for no effect and ±100 for the full control effect; nearly all actives have a fitted effect of over 60% in size
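Protein-peptide AlphaScreen: BAZ2B 50 nM, b-H3K14Ac 50 nM, 1x PBS pH 7.4 + 0.01% Tween-20. Preincubation 30 min RT; cpd 30 min RT (top 110 uM); beads 20 min RT, light-protected.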
JMJD2A Tudor: qHTS Assay for Inhibitors of JMJD2A-Tudor Domain | AlphaScreen JMJD2A-Tudor / H3K4me3 peptide binding | Potency, µM (highest dose often 114 µM), for inactives: at the top dose activity change, negative = inhibition, hits mostly inhibitors | hit rate 4.4% among 390,000 | AID 504339, 2011; note: potency is the fitted concentration of half-maximal effect; % is set by controls: 0 for no effect and ±100 for the full control effect; nearly all actives have a fitted effect of over 50% in size
HP1b chromo inh: HTS for Inhibitors of HP1-beta Chromodomain Interactions with Methylated Histone Tails. AlphaScreen HP1-beta / biotin-H3K9me3 peptide binding. Potency, µM (highest dose often 114 µM), for inactives: at the highest dose activity change, negative = inhibition, most hits filed as inhibitors. hit rate 0.56% among 390,000; note: potency is the fitted concentration of half-maximal effect; nearly all actives have a fitted effect of over 70% in size
Target sequence (P83916 whole entry, looked up): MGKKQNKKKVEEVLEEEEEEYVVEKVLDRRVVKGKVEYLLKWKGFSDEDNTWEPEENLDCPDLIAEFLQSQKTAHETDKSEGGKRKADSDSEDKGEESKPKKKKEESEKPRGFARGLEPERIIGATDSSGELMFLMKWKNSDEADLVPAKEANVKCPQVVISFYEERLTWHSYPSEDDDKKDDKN
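Compound inhibition of the preformed complex between 50 nM HP1-beta and 50 nM biotinylated H3K9me3 peptide was read by AlphaScreen. Buffer was PBS pH 7.4 with 0.01% Tween-20. Incubations ran 30 min at room temperature, with 10 ug/mL donor/acceptor beads.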
G9a block: qHTS Assay for Inhibitors of Histone Lysine Methyltransferase G9a | Histone-lysine N-methyltransferase EHMT2 (Homo sapiens), Q96KQ7 | G9a H3K9 monomethylation, AlphaScreen, 2 h | Potency, µM (highest dose often 102 µM), inactives show at the top dose activity, negative = inhibition, hits mostly inhibitors | hit rate 8.8% among 350,000 | AID 504332, 2011; note: potency is the fitted concentration of half-maximal effect; % is set by controls: 0 for no effect and ±100 for the full control effect; nearly all actives have a fitted effect of over 75% in size
Target sequence (Q96KQ7 913-1193 limits assumed): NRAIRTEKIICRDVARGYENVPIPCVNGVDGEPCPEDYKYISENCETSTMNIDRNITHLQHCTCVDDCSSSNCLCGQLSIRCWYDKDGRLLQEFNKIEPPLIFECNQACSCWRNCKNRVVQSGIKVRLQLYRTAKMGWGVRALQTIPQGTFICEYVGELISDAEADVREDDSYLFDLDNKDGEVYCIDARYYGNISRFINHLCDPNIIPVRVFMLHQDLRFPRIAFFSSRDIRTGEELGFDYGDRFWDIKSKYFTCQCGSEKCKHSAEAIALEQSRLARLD
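Methyltransferase reactions run at room temperature for 2 h (20 nM enzyme, 500 nM biotin-H3K9 peptide, 20 uM SAM) after a 15 min compound preincubation; product detected by AlphaScreen beads and anti-H3K9me1 antibody.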
Sfp inh conf: Confirmation qHTS Assay for Inhibitors of Bacillus subtilis Sfp phosphopantetheinyl transferase (PPTase) | shares compounds with Sfp inh | Sfp PPTase enzymatic assay, qHTS titration | Potency, µM (doses to about 114 µM), without a hit: at the highest dose activity change, negative = inhibition, usual class: inhibitors | hit rate 79% among 380 | AID 2701, 2010;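 note: potency is the fitted concentration of half-maximal effect; plate controls were uninhibited Sfp reaction for no effect and no enzyme control for full effect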
Target sequence (Q9F4F7 whole entry, looked up): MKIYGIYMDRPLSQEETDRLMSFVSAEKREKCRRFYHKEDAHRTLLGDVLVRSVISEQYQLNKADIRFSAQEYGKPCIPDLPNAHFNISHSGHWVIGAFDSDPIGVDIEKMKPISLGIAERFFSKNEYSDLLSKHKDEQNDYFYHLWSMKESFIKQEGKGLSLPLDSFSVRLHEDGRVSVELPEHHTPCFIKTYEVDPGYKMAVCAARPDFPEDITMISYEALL
Sfp gel assay: Gel-Based Assay for Inhibitors of Bacillus subtilis Sfp phosphopantetheinyl transferase (PPTase); hit rate 20% among 210; Potency, µM, usual class: inhibitors; purified Sfp, gel-based phosphopantetheinylation read-out; shares compounds with Sfp inh;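 active = potency below 100 µM; inconclusive = dose-dependent response but potency above 100 µM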;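 note: band intensities scaled against SCH202676 control wells before curve fitting; potency is an IC50 for inhibitors of Sfp transfer activity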
* hit, by the source's call; i = inactive; ? = inconclusive; · = no result given; ! = repeats disagree; [ ] = another dose, or the depositor's remark. The list is not random: actives were taken first. Their share in the collection is about 12%. Unless noted, calls come from the whole dose curve; as a rule, active = well fitted curve in the direction sought with a large enough effect; inconclusive = small, poorly fitted or top-dose-only effect, or another doubt; inactive = no such curve, though single readings can be large; an effect the other way counts as inactive or inconclusive.

SMILES	Sfp inh	BAZ2B inh	JMJD2A Tudor	HP1b chromo inh	G9a block	Sfp inh conf	others
CCOC(=O)NNc1nncc2ccccc12	35µM*!	-11%	1%	29%	-41%[2.33 µM]	10%[53.7 µM]	Sfp gel assay=?
CS(=O)(=O)N1CCC(n2c(C(F)(F)F)nc3cccnc32)CC1	·	4%	2%	40%	2%[59 µM]	·
CN=c1nc(-c2ccccc2)n(-c2ccccc2)s1	·	8.9µM*	22µM*	7.1µM*	1.1µM*!	0.83µM*
Cc1ccccc1NC(=O)CSc1nnc(-c2ccco2)c(-c2ccco2)n1	10µM*	25µM*	50µM*	16µM*	13µM*	6.6µM*
Cc1cc2ccccc2n1CCNC(=O)c1ccc(Br)o1	13µM*	?	?	?	35µM*	24µM*
CCOC(=O)c1nc(NCc2ccccc2)sc1C	8.9µM*	?	79µM*	?	3.5µM*	8.3µM*
O=C(/C=C/c1ccc(Br)o1)NCc1ccccc1	6.3µM*	?	?	12%	·	17µM*	Sfp gel assay=i
O=C(COC(=O)/C=C/c1ccco1)NCc1ccccc1Cl	7.9µM*	15%	-13%	24%	45µM*	37µM*	Sfp gel assay=i
c1ccc(Cc2nn3c(COc4ccccc4)nnc3s2)cc1	14µM*	-28%	?	?	5µM*	19µM*
O=C(Nc1nnc(COc2ccc(Cl)cc2)s1)c1cccs1	14µM*	5%	-23%[11.4 µM]	?	?	24µM*
CCCc1cc(=O)oc2c(C)c(OCC(=O)N3C[C@H]4C[C@@H](C3)c3cccc(=O)n3C4)ccc12	14%	-20%	-18%	20%	?	·
CCCCOc1cccc(C2c3c(oc4ccccc4c3=O)C(=O)N2c2ccccn2)c1 (stereo unspecified)	·	2%	-16%	19%	4%[59 µM]	·
C[C@@H]1CN=C2N(CCNC(=O)CCC3CCCCC3)[C@H](Cc3ccc(O)cc3)CN21	16µM*	-28%	50µM*	-10%	3%[12.7 µM]	?
COC(=O)C/C=C1\c2ccccc2C(OC)C1C (stereo unspecified)	5%	·	·	·	·	·
COC(=O)c1cccc(-n2c(CCC(=O)O)ccc2-c2cccs2)c1	4µM*	71µM*!	-11%[11.4 µM]	16%	?	21µM*	Sfp gel assay=?
CC(C)(C)c1cc(-c2ccccc2)n[nH]1	11%	1%	-7%	43%	·	·
COc1cccc(CNS(=O)(=O)c2ccc3[nH]c4c(c3c2)CCCCC4)c1	·	-30%[57.1 µM]	?	?	?	·
C=C(C)CSc1nc2sc3c(c2c(=O)n1-c1ccccc1)CCC(C)C3 (stereo unspecified)	·	0%	-3%	31%	0%[59 µM]	·
CN(C(=O)c1cccc(NC(=O)Cc2ccc(NC(=O)C3CCCN(C(=O)CCc4ccccc4)C3)cc2)c1)C1CCCCC1 (stereo unspecified)	·	·	-22%	22%	·	·
CCN(CC)S(=O)(=O)c1ccc(NC(=O)CCN2C(=O)C3CC=CCC3C2=O)cc1 (stereo unspecified)	·	-4%	?	67%	4%[2.33 µM]	·
CCCCC1CCC(C(=O)N2CC(=O)Nc3ccc(Cl)cc3C2c2ccc(F)cc2)CC1 (stereo unspecified)	·	-17%	-24%	4%	-7%[59 µM]	·
O=C1c2cccc([N+](=O)[O-])c2C(=O)N1C1CCCCC1	5%	-13%	-31%	4%	·	·
CC(=O)c1cccc(-n2c(=O)c3c4c(sc3n(Cc3ccccc3Cl)c2=O)CN(C(C)=O)CC4)c1	·	2%	-4%	35%	-5%[59 µM]	·
C/C=C/c1ccc(OCCCCn2cncn2)c(OC)c1	1.1µM*	32µM*	7.1µM*	-59%	?	-1%	Sfp gel assay=i
O=C(O)CNc1nc(-c2ccccc2)c2cc([N+](=O)[O-])ccc2n1	6.3µM*	79µM*	-22%	20%	7.9µM*	15µM*	Sfp gel assay=?
SMILES	Sfp inh	BAZ2B inh	JMJD2A Tudor	HP1b chromo inh	G9a block	Sfp inh conf	others
C[C@@H](NCCCc1cccc(C(F)(F)F)c1)c1cccc2ccccc12	79µM*	·	·	·	?	24µM*
O=C1c2ccccc2NC(c2ccc(OCc3ccccc3)c(OCc3ccccc3)c2)N1Cc1ccco1 (stereo unspecified)	·	·	-17%[57.1 µM]	2%[57 µM]	·	·
CCOC(=O)c1c(-c2ccc(OC)cc2)csc1NC(=O)C1CCCO1 (stereo unspecified)	16µM*	4%	-6%	-11%	13µM*	33µM*
Cc1ccc(-c2cc3c(n2-c2ccc(F)cc2)CC(C)(C)CC3=O)cc1	·	-25%	-24%	-8%	-31%[59 µM]	·
CCOc1ccc(CCNC(=O)c2cn(-c3ccc(OC)cc3)c(=O)c3ccccc23)cc1OCC	·	-12%	?	0%	-5%[59 µM]	·
CC(=O)c1cccc(S(=O)(=O)N2CCCC(c3nc(-c4ccc(C)o4)no3)C2)c1 (stereo unspecified)	56µM*	-29%	-23%	3%	4µM*	24µM*
CCOC(=O)c1nn(C)c2[nH]c(=O)n(C)c(=O)c12	·	·	-4%	48%	·	·
COc1cc(NC(=O)NCCn2nnc3cc(S(=O)(=O)N(C)C)ccc32)cc(OC)c1	·	-13%	-3%	6%	24%[59 µM]	·
COc1ccc2c(c1)C(=O)[C@H](OC(=O)NCc1ccco1)[C@@H](c1ccc(OC)c(Br)c1)O2	-4%	·	·	·	·	·
Cc1ccc(-n2c(CCC(=O)O)ccc2-c2cccs2)cc1	14µM*	50µM*	?	-7%	?	24µM*
O=C(CNC(=O)C(c1ccccc1)c1ccccc1)OCC(=O)c1cccc2ccccc12	·	·	-15%[57.1 µM]	13%[57 µM]	·	·
CCN(CC)c1ccc(NC(=O)COC(=O)CSc2ccc(Br)cc2C)cc1	3.5µM*	10µM*	18µM*	16µM*	8.9µM*	?	Sfp gel assay=?
O=C(NCc1ccco1)c1csc2c1CCCCC2	9%	-30%	-18%	2%	-9%[12.7 µM]	?	Sfp gel assay=i
Cc1ccc(S(=O)(=O)N2CCc3cc(C(=O)NCCc4ccccc4)ccc32)cc1	·	-4%	-10%	11%	-1%[59 µM]	·
COc1cccc(NC(=O)CSC2=C(C#N)C(c3ccco3)C3=C(CCCC3=O)N2)c1 (stereo unspecified)	7.9µM*	?	-30%	4%	?	47µM*	Sfp gel assay=i
Cc1ccc2[nH]c3nc(SCCN4CCOCC4)nnc3c2c1	?	1%	-9%	23%	?	·
CC1(c2ccc(OC(F)F)cc2)NC(=O)N(CC(=O)NCCC2=CCCCC2)C1=O (stereo unspecified)	·	0%	-13%	25%	2%[12.7 µM]	·
Fc1cccc(F)c1CN1CCN(c2ncccn2)CC1	-16%	4%	?	8%	11%[59 µM]	·
CC(C)(C)Cc1nnc(NC(=O)CSc2ccccc2)s1	14µM*	?	56µM*	?	4.5µM*	7.4µM*

High-throughput results as filed in PubChem BioAssay.
